Test results from the supplement of paper PMC11732987, “Enantioselective OTUD7B fragment discovery through chemoproteomics screening and high-throughput optimisation” (Communications Chemistry, 2025).

Assays:
Experiment in all cases: log2 ratio of Biotin-Ahx-Ub-VS probe labelling (fragment/DMSO); higher = less target engagement (more negative = stronger competition), active = hit call of the paper (q ≤ 0.05, log2 ratio ≤ -1)
Settings in all cases: compound concentration: 200 uM; treatment time: 3 h
[1] = target: T1, USP19 (UniProt O94966)
T1 sequence (whole entry): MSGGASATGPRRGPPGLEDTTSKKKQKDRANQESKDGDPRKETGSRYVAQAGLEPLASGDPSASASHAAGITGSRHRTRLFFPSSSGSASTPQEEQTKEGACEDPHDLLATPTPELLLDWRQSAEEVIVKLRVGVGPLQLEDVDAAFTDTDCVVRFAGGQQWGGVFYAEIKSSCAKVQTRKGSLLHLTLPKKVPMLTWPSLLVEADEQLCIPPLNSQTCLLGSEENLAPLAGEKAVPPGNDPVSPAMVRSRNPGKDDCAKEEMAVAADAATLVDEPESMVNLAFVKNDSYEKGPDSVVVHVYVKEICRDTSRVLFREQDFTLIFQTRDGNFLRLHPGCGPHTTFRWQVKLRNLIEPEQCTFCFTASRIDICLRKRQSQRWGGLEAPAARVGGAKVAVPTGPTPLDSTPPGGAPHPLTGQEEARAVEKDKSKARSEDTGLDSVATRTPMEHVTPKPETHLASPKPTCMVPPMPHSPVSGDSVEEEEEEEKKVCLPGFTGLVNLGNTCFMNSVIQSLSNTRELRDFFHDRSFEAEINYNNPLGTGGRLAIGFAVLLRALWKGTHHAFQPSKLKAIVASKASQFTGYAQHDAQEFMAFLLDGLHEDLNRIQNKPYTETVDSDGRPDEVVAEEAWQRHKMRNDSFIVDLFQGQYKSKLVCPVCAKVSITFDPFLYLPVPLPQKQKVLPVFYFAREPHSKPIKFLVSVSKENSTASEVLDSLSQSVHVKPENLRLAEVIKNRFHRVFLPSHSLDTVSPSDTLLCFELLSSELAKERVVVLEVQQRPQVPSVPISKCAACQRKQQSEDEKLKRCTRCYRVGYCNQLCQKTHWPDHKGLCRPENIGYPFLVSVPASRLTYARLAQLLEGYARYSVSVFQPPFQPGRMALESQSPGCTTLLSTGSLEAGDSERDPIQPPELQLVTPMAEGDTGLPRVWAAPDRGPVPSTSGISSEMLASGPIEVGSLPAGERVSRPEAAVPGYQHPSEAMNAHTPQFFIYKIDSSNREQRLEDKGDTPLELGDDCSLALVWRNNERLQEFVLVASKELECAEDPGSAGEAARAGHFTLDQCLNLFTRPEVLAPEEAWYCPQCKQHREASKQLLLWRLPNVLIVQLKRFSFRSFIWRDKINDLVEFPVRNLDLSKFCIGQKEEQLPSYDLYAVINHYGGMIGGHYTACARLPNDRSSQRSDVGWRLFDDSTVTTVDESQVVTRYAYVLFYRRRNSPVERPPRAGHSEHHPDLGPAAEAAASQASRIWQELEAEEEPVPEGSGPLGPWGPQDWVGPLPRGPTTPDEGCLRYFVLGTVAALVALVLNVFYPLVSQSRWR
In short: (§1)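 HEK293T lysate in Tris/CHAPS/IGEPAL buffer with protease inhibitors (495 µg per sample) was given fragment at 200 µM or vehicle for 3 h, in triplicate. It then received Biotin-Ahx-Ub-VS at 0.5 µM final for 1 h. Labelled DUBs were NeutrAvidin-enriched, digested with LysC and trypsin, and run by diaPASEF LC-MS/MS. Values are average log2 fragment/vehicle ratios by unpaired t-test on global-median-normalised Spectronaut quantities of proteins with ≥2 unique peptides.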

[2] = target: T2, USP22 (UniProt Q9UPT9)
T2 sequence (whole entry): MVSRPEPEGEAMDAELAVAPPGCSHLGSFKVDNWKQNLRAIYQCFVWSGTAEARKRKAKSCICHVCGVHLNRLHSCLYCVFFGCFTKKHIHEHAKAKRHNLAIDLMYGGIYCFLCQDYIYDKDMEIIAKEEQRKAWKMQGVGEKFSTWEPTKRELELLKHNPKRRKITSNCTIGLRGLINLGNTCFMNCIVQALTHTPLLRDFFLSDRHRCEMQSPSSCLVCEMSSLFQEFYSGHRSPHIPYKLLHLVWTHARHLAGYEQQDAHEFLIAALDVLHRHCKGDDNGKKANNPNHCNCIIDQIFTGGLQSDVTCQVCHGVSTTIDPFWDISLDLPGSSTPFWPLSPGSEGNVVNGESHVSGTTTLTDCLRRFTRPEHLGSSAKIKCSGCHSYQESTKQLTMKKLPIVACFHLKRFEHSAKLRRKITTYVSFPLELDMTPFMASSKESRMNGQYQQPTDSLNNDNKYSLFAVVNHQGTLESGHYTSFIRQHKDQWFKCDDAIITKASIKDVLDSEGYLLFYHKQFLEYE
In short: as §1

[3] = target: USP24 (UniProt Q9UPU5)
USP24, sequence (Q9UPU5 whole entry): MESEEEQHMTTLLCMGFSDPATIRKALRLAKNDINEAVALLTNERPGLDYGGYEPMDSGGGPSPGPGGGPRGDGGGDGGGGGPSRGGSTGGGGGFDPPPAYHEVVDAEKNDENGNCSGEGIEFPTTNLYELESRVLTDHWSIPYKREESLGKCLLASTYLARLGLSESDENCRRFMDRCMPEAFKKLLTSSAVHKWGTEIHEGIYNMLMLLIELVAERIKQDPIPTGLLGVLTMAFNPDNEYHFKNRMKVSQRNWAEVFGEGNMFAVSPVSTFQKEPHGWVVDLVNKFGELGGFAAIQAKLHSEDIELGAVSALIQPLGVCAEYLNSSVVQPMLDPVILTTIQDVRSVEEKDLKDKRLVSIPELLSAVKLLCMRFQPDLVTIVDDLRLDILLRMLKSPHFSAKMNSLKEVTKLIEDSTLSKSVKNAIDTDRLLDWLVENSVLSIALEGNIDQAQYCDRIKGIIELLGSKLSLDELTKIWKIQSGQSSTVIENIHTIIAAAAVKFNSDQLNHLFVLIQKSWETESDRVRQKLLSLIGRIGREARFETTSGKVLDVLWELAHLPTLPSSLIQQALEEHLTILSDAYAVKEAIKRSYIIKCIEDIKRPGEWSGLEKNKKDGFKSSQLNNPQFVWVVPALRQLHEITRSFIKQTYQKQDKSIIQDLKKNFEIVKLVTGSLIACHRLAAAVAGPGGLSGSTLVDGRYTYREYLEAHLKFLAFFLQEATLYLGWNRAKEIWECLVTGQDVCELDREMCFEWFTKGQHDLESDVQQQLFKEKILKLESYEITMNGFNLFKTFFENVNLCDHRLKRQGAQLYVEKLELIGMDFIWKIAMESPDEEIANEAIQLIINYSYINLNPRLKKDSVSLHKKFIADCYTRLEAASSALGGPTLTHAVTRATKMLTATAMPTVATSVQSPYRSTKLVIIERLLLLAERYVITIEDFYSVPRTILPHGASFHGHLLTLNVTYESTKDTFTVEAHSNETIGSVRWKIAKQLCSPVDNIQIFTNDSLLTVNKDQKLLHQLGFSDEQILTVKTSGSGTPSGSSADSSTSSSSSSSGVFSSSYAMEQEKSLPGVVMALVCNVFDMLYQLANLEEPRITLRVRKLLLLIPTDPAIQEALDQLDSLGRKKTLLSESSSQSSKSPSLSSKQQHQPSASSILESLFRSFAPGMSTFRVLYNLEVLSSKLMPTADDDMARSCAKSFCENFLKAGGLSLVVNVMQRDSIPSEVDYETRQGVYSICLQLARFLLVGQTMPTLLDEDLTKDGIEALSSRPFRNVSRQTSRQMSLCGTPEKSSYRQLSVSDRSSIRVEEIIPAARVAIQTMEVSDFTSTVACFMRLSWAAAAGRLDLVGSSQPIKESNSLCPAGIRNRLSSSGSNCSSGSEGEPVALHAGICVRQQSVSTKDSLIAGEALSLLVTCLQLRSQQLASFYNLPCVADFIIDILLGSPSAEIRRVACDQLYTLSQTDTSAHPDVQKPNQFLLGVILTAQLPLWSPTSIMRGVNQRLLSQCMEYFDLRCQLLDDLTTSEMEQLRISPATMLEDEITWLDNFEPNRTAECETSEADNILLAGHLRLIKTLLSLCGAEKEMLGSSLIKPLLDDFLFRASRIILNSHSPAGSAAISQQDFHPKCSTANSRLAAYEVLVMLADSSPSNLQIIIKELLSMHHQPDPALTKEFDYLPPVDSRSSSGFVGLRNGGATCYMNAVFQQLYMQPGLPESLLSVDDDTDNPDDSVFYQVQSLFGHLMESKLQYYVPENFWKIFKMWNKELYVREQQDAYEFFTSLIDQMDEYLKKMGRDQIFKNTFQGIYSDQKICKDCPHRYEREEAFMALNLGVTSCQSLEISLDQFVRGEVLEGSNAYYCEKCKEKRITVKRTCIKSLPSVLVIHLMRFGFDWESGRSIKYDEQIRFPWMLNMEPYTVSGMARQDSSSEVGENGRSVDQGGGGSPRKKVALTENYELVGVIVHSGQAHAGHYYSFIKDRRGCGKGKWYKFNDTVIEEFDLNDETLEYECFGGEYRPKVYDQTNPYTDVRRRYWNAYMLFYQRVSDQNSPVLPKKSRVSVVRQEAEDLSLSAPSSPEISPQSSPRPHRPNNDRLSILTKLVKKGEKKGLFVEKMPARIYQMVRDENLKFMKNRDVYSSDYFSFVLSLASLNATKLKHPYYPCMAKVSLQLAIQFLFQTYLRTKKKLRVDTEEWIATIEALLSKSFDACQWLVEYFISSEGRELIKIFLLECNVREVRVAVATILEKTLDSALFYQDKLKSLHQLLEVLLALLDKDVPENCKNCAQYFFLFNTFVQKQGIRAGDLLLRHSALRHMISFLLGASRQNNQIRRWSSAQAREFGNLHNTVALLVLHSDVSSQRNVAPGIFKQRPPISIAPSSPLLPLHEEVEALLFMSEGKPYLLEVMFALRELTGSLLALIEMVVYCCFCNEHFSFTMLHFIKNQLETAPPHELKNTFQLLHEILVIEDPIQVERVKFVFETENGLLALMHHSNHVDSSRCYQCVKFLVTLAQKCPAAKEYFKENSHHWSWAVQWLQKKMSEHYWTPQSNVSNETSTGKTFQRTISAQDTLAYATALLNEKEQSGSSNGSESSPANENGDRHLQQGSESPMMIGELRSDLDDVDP
In short: as §1

[4] = target: T3, USP25 (UniProt Q9UHP3)
T3 sequence (whole entry): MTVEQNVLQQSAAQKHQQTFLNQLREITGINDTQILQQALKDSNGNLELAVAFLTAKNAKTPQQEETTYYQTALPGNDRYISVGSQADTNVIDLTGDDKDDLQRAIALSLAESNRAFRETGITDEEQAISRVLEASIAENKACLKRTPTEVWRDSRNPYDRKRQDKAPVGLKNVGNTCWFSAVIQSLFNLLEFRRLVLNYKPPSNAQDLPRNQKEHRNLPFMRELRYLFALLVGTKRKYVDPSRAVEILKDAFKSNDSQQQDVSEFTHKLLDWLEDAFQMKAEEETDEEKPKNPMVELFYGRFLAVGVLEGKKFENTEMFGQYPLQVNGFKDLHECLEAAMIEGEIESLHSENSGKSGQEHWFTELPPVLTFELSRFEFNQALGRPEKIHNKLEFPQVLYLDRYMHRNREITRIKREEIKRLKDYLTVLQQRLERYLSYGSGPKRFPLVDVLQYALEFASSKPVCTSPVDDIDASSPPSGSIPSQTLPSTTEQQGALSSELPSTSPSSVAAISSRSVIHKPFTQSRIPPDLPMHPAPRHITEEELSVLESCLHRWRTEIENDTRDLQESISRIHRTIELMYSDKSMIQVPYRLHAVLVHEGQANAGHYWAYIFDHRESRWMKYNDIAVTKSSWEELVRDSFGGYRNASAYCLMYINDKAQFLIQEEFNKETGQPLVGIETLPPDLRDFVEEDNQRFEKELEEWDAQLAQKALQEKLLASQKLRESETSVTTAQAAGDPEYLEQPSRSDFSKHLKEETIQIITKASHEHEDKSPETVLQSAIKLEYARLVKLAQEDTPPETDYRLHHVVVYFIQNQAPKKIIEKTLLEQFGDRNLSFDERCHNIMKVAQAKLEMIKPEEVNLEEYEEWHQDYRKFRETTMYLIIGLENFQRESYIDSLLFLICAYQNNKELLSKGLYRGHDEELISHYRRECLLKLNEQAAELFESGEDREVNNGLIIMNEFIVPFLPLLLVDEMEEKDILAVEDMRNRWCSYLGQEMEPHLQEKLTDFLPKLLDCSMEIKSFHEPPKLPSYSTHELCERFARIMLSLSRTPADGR
In short: as §1

[5] = target: T4, USP28 (UniProt Q96RU2)
T4 sequence (whole entry): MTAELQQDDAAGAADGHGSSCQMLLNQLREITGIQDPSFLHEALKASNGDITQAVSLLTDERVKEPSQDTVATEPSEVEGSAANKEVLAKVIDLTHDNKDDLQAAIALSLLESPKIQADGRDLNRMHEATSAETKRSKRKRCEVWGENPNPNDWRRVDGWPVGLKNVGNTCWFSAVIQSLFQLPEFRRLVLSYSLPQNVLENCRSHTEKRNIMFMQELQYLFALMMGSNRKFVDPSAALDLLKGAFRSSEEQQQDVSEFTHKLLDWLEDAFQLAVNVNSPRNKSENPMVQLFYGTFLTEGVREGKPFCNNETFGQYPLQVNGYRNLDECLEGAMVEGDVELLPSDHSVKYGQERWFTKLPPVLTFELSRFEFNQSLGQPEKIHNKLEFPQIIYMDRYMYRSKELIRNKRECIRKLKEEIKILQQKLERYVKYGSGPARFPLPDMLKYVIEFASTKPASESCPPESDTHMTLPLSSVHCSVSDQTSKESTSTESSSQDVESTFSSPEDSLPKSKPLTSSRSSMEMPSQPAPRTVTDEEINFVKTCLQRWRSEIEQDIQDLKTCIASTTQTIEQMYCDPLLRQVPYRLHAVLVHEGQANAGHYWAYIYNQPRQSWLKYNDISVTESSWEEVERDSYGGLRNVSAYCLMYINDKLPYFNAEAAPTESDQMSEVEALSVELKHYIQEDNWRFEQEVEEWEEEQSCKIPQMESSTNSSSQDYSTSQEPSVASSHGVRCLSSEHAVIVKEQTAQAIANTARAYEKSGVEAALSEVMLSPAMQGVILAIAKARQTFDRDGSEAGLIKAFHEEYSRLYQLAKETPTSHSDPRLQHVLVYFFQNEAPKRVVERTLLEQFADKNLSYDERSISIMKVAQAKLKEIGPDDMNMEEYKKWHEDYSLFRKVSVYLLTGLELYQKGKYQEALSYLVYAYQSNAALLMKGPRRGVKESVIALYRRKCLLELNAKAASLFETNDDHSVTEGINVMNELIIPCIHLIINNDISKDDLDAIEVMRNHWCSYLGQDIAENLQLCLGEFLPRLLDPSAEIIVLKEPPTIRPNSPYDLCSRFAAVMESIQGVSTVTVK
In short: as §1

Measured: log2 ratio of Biotin-Ahx-Ub-VS probe labelling

Cc1ccc(CC(CO)CNC(=O)CCl)cc1 (stereo not given)
inactive: [1] -0.487 | [2] -0.0764 | [3] -0.554 | [4] -0.531 | [5] -0.597
